The values below come from the supplement of paper PMC7724964.

The target of one experiment is T1, STAM 1-143 VHS (domain begin residue: 1, domain end residue: 143), Q92783.
T1 chain: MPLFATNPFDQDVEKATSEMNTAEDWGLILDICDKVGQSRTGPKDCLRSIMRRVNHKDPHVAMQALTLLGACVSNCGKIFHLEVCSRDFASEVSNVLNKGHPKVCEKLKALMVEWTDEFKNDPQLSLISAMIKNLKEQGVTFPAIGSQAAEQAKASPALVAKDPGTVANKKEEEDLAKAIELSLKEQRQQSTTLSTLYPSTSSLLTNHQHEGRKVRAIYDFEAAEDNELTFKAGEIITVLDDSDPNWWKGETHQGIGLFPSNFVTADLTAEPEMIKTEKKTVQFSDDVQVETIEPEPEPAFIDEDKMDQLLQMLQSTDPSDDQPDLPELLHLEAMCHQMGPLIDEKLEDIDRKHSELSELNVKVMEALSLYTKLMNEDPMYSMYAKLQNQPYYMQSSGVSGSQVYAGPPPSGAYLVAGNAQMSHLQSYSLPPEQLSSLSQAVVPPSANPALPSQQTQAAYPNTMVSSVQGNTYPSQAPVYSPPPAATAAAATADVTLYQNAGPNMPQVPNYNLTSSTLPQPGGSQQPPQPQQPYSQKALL
In words: phage ELISA signal ratio (GST-PRM binding over GST background); higher = stronger binding of peptide-phage to the PRM. An outline of the steps:
(§1)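 Human peptide recognition domains were expressed in 96-well plates as fusions to the C-terminus of glutathione S-transferase (GST) and selected against an M13 phage library displaying randomized hexadecapeptides, cysteine-free and glycine-flanked, on the gene-8 major coat protein. Five selection rounds were run, and approximately 48 individual clones from rounds 4 and 5 were tested by phage ELISA. Each value is the ELISA signal on the GST-domain fusion divided by the signal on GST alone. Positive clones were sequenced.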
On to DQEWLSKPWQFWAMDM, for which the “phage ELISA signal ratio” value was found to be 4.69.

As to HESMVMFTDEFFQQYL, the “phage ELISA signal ratio” value amounted to 5.23.

As to EPYMIQVPWESHWDVH, the “phage ELISA signal ratio” value was 9.25.

In the case of AYVWDDWVWTSLPWVE, the “phage ELISA signal ratio” value turned out to be 6.69.

HSEIWLMTYLDSLAMY: the “phage ELISA signal ratio” value was found to be 13.

NKHDTEEFMVRTFLSE: the “phage ELISA signal ratio” value came to 6.48.

PFDAWPIGWEIQQQYF: the “phage ELISA signal ratio” value came out at 8.91.

For TQFNMHDEALFMTKLF, the “phage ELISA signal ratio” value was 19.2.

The target in another experiment is T2, SPSB2 26-221 SPRY (domain begin residue: 26, domain end residue: 221), Q99619.
T2 chain: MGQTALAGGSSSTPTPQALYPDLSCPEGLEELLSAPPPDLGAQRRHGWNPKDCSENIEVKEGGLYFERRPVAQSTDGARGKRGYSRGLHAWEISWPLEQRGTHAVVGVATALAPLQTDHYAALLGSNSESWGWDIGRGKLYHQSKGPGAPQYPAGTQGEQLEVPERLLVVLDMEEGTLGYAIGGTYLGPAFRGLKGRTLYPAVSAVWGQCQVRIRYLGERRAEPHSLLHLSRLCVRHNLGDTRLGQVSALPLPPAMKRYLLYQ
The experiment is described as above. The procedure, abridged:
as §1
On to MEKDMNGNMAVFEMHH, for which the “phage ELISA signal ratio” value turned out to be 39.2.

Take AGPDWNHNRLTFNHPQ: the “phage ELISA signal ratio” value was found to be 35.2.

Turning to WDLDWAVSDHNGNVMV, the “phage ELISA signal ratio” value was 41.6.

For the molecule PARDINNNAATAYINV, the “phage ELISA signal ratio” value was 39.5.

Consider HLEQDWNGNWLMNEKD, for which the “phage ELISA signal ratio” value amounted to 41.2.

Regarding RFPMYDHNANLLPLPQ, the “phage ELISA signal ratio” value was found to be 38.1.

DKYWPVDPNNNMPRFG: the “phage ELISA signal ratio” value worked out at 37.4.

As to GFEFHPVYDWNNNIQK, the “phage ELISA signal ratio” value is 36.6.

In the case of KKDWNNNIEAWLVGEE, the “phage ELISA signal ratio” value is 36.6.

GFLDPNQNIVRETLIL: the “phage ELISA signal ratio” value amounted to 34.2.

Turning to MDFTDVNGNLLNAFTA, the “phage ELISA signal ratio” value was 38.3.

As for YPQWLASSRGEMNNNI, the “phage ELISA signal ratio” value worked out at 36.2.

Take PEFLDENNNVDVGHTW: the “phage ELISA signal ratio” value came out at 38.3.

For MDWNNNWNHSLESTQN, the “phage ELISA signal ratio” value came to 36.1.

Regarding EVMYDWNGNASSLLMM, the “phage ELISA signal ratio” value came to 35.3.

Regarding EYTLDENANMEQLWEV, the “phage ELISA signal ratio” value worked out at 35.8.

With KQDYLNVTDWNNNAVM, the “phage ELISA signal ratio” value is 44.7.

Turning to YEIMENNNWLNNAGVF, the “phage ELISA signal ratio” value was 40.1.

The target in the next experiment is T3, SPSB4 1-273 SPRY (domain begin residue: 1, domain end residue: 273), Q96A44.
T3 chain: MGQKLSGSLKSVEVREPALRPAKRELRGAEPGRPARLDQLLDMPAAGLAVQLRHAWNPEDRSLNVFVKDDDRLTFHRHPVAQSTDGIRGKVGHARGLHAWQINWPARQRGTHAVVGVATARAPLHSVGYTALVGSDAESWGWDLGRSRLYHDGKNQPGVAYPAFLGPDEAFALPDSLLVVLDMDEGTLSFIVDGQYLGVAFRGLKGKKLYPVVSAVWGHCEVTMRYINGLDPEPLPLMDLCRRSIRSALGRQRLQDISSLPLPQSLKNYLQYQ
The description is as above. The procedure, abridged:
as §1
As to MVQDSINNNNWLVPWV, the “phage ELISA signal ratio” value is 7.42.

For WDFVGEWDSNNNTVTR, the “phage ELISA signal ratio” value was 7.05.

Take QMDYNQNMPSIQWARE: the “phage ELISA signal ratio” value stood at 8.15.
